Here are results for 18 compounds from PubChem BioAssay (NCATS).

Structures are written as SMILES. Values without a mark were called inactive. Records with an inconclusive call do not appear. The source made the active and inactive calls. The call rests on the fitted dose curve; in most records, active means well fitted curve in the direction sought with a large enough effect; inconclusive means small, poorly fitted or top-dose-only effect, or another doubt; inactive means no such curve, though single readings can be large; an effect the other way counts as inactive or inconclusive.

The target in assay [1] is Phospholipid hydroperoxide glutathione peroxidase GPX4 (Homo sapiens) (UniProt P36969). Nature of the assay: Primary qHTS Assay for Inhibitors of Recombinant Selenoprotein Glutathione Peroxidase 4 (GPX4) (AID 1845192). Further: nearly all actives have a fitted effect of over 65% in size. Further: potency means the concentration at half of the fitted maximal effect. On activity change, negative = inhibition: on the % scale 0 is the no-effect control and ±100 the full control effect. As to conditions: recombinant GPX4, GR-coupled NADPH fluorescence, 15 min; series mostly up to 50 µM. The essentials: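 NADPH consumption, followed by fluorescence at 340/450 nm between 0 and 15 min, reports GPX4 activity via coupled glutathione reductase (100 nM). Enzyme 200 nM was pre-exposed to compound 30 min; 0.5 mM cumene hydroperoxide and 1 mM GSH served as substrates.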
Chain of Phospholipid hydroperoxide glutathione peroxidase GPX4 (Homo sapiens) (P36969 whole entry, looked up): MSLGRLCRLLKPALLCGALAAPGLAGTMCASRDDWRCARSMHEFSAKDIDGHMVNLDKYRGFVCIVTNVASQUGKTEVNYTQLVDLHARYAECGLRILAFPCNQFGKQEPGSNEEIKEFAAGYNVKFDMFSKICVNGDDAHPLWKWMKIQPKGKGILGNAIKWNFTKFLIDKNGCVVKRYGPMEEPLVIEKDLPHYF

For assay [2], the target named is Luciferin 4-monooxygenase (Photinus pyralis) (UniProt P08659). The experiment in a line: Primary firefly luciferase (FLuc) qHTS assay for identification of artifact compounds. (AID 1845220). Further: nearly all actives have a fitted effect of over 60% in size.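 On activity change, negative = inhibition: plate controls were DMSO vehicle for no effect and no enzyme for full effect.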 The conditions noted are these: purified firefly luciferase, luminescence, 5 min; series mostly up to 54.1 µM. The essentials:
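Cell-free, 1536-well qHTS. Buffer pH 7.6 with 0.01% Tween-20 and 0.05% BSA; 10 uM D-luciferin, 10 uM ATP; 10 nM P. pyralis luciferase; luminescence after 5 min.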
(In general: Quantitative high-throughput screening tests each substance at several concentrations.)

Assay [3] is described as follows: Primary fluorescence-based thiol-reactive (MSTI) qHTS assay for identification of artifact compounds. (AID 1845221).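 Further: thiol-reactive compounds lower the probe fluorescence signal; nearly all actives have a fitted effect of over 65% in size.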 The conditions noted are these: MSTI thiol-reactivity probe, 1 h; series mostly up to 53.8 µM. The method in brief:
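MSTI probe at 4 uM final in 2% DMSO/PBS pH 7.4; compounds, 1 h at room temperature in dark. Fluorescence Ex/Em 525/598 nm, normalised to Acetyl-MSTI and MSTI, fitted to 4-parameter Hill.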

In assay [4] the test system is Nanoluciferase (engineered Oplophorus gracilirostris luciferase). Nature of the assay: Primary Nanoluciferase (NLuc) qHTS assay for identification of artifact compounds. (AID 1845222).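 Further: 0% = DMSO and -100% = no enzyme.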 The conditions noted are these: NLuc-conditioned medium, Nano-Glo luminescence, 5 min; series mostly up to 54.1 µM. The method in brief: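 Compounds are pinned into diluted (1:55) conditioned medium of NLuc-expressing S16 cells and held 15 min at room temperature protected from light. Nano-Glo substrate follows, and luminescence is read 5 min later.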

Assay [5] is described as follows: Primary redox qHTS assay for identification of artifact compounds. (AID 1845223).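 Further: 0% = DMSO and 100% = reference compound.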 As to conditions: Amplex Red/HRP redox cycling with DTT, fluorescence; series mostly up to 53.8 µM. The method in brief:
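Amplex Red (25 uM) and HRP (250 mU/mL) in HBSS, with compounds for 15 min, then 250 uM DTT for 30 min, room temperature, dark. Fluorescence 525/598 nm read; normalized to DMSO and 10 uM DA3003; Hill fit.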

Consider `CCNC(=O)Nc1ccc(-c2nc3c(c(N4CCOC[C@@H]4C)n2)CCN(c2ncccn2)C3)cc1`, for which the Potency entry in assay [1], in assay [2], in assay [3], in assay [4] and in assay [5] was “inactive” throughout.
As to `CNC(C)C(=O)NC(C(=O)N1CCCC1c1nc(C(=O)c2ccc(F)cc2)cs1)C1CCCCC1` (stereo not given), the Potency entry in assay [1], in assay [2], in assay [3], in assay [4] and in assay [5] was “inactive” throughout.
For `Cn1nc(C(C)(C)C)cc1C(=O)NC(Cc1cccc(Cl)c1)C(=O)NCC#N` (stereo not given), the Potency entry in assay [1], in assay [2], in assay [3], in assay [4] and in assay [5] was “inactive” each time.
For the compound `CC(=O)O[C@H]1[C@H](O[C@H]2[C@@H]3C=CO[C@@H](O[C@@H]4O[C@H](CO)[C@@H](O)[C@H](O)[C@H]4O)[C@@H]3[C@@]3(CO)O[C@@H]23)O[C@@H](C)[C@H](OC(=O)/C=C/c2ccccc2)[C@H]1OC(=O)/C=C/c1ccccc1`, the Potency entry in assay [1] is “inactive”. In assay [2], the outcome is “inactive [at 11.6 µM]”. Moreover, in assay [3], the activity change, negative = thiol reactive was 2.44% [at 11.5 µM]. Besides, the activity, negative = inhibition in assay [4] was 2.49% [at 11.6 µM]. The redox activity (% of DA3003) in assay [5] is 5.63% [at 11.5 µM].
Regarding `CC(=O)O[C@@H]1[C@H](O)[C@@H](O[C@@H]2O[C@@H](C)[C@H](O[C@@H]3OC[C@@H](O)[C@H](O[C@@H]4OC[C@@H](O)[C@H](O)[C@H]4O)[C@H]3O)[C@@H](O[C@@H]3O[C@H](CO)[C@@H](O)[C@H](O)[C@H]3O)[C@H]2O)[C@H](OC(=O)[C@]23CCC(C)(C)C[C@H]2C2=CCC4[C@@]5(C)CC[C@H](O[C@@H]6O[C@H](C(=O)O)[C@@H](O)[C@H](O[C@@H]7OC[C@@H](O)[C@H](O)[C@H]7O)[C@H]6O[C@@H]6O[C@H](CO)[C@H](O)[C@H](O)[C@H]6O)[C@@](C)(C=O)C5CC[C@@]4(C)[C@]2(C)CC3)O[C@@H]1C` (stereo not given in full), the activity change, negative = inhibition is 2.64% [at 9.73 µM] in assay [1] and 3.61% [at 6.45 µM] in assay [2]. The activity change, negative = thiol reactive in assay [3] is 306% [at 6.41 µM]. In assay [4], the activity, negative = inhibition is 0% [at 6.45 µM]. Besides, the redox activity (% of DA3003) in assay [5] was -0.0347% [at 6.41 µM].
Regarding `CC(C)=CCC[C@](C)(O[C@@H]1O[C@H](CO)[C@@H](O)[C@H](O)[C@H]1O)[C@H]1CC[C@]2(C)[C@@H]1[C@H](O)CC1[C@@]3(C)CC[C@H](O)C(C)(C)C3[C@@H](O[C@@H]3O[C@H](CO)[C@@H](O)[C@H](O)[C@H]3O[C@@H]3OC[C@@H](O)[C@H](O)[C@H]3O)C[C@]12C` (stereo not given in full), in assay [1], the Potency result was “inactive”. Moreover, the activity change, negative = inhibition in assay [2] is -4.76% [at 11.6 µM]. Besides, in assay [3], the activity change, negative = thiol reactive is 136% [at 11.5 µM]. In assay [4], the activity, negative = inhibition is -0.941% [at 11.6 µM]. In addition, the redox activity (% of DA3003) in assay [5] is 12.7% [at 11.5 µM].
As to `CCOc1cc(CC(=O)NC(CC(C)C)c2ccccc2N2CCCCC2)ccc1C(=O)O` (stereo not given), the Potency result in assay [1], in assay [2], in assay [3], in assay [4] and in assay [5] was “inactive” in each case.
With `CC(c1ncncc1F)C(O)(Cn1cncn1)c1ccc(F)cc1F` (stereo not given), the Potency result in assay [1], in assay [2], in assay [3], in assay [4] and in assay [5] was “inactive” in each case.
On to `CC(C)CN(C[C@@H](O)[C@H](Cc1ccccc1)NC(=O)O[C@@H]1CO[C@H]2OCC[C@H]21)S(=O)(=O)c1ccc(N)cc1`, for which the Potency result in assay [1], in assay [2], in assay [3], in assay [4] and in assay [5] was “inactive” throughout.
On to `C[C@@H]1C[C@H]2O[C@@H]2/C=C\C=C\C(=O)Cc2c(Cl)c(O)cc(O)c2C(=O)O1`, for which the Potency result in assay [1] is “inactive”. Also, the activity change, negative = inhibition in assay [2] is -8.64% [at 11.6 µM]. Moreover, in assay [3], the activity change, negative = thiol reactive is -4.56% [at 11.5 µM]. Further, the activity, negative = inhibition in assay [4] is -2.67% [at 11.6 µM]. The redox activity (% of DA3003) in assay [5] was 4.19% [at 11.5 µM].
For `COc1ccc(CNC(=O)c2cc(-c3cncc(C)c3)ncc2-c2nccs2)nc1OC`, the Potency entry in assay [1], in assay [2], in assay [3], in assay [4] and in assay [5] was “inactive” each time.
Turning to `CC(=O)O[C@H]1C(=O)[C@@]2(C)[C@H]([C@H](OC(=O)c3ccccc3)[C@]3(O)C[C@H](OC(=O)[C@H](O)[C@@H](NC(=O)c4ccccc4)c4ccccc4)C(C)=C1C3(C)C)[C@]1(OC(C)=O)CO[C@@H]1C[C@@H]2O`, the Potency result in assay [1] is “inactive”. Moreover, in assay [2], the activity change, negative = inhibition was -3.6% [at 11.6 µM]. For the same compound, the activity change, negative = thiol reactive in assay [3] was 52.3% [at 11.5 µM]. For the same compound, in assay [4], the activity, negative = inhibition was 4.66% [at 11.6 µM]. In addition, the redox activity (% of DA3003) in assay [5] is 1.32% [at 11.5 µM].
Turning to `CC(NC(=O)CCc1nc2ccccc2c(=O)[nH]1)c1ccccc1` (stereo not given), the Potency result in assay [1], in assay [2], in assay [3], in assay [4] and in assay [5] was “inactive” each time.
In the case of `NC1(C(=O)NC(CCO)c2ccc(Cl)cc2)CCN(c2ncnc3[nH]ccc23)CC1` (stereo not given), the Potency entry in assay [1], in assay [2], in assay [3], in assay [4] and in assay [5] was “inactive” in each case.
For `CC(C)c1c2cc(-c3ccnc(NC4CCC(NC5CCOCC5)CC4)n3)ccc2nn1C` (stereo not given), the Potency in assay [1] was 9.04 µM (active). The Potency result in assay [2], in assay [3], in assay [4] and in assay [5] was “inactive” each time.
Consider `COc1c2c(c(CO)c3c1C(=O)OC3)OC1(C)CCC3(O)C(C)(C)OC(=O)CCC3(C)C1C2` (stereo not given), for which the Potency entry in assay [1], in assay [2], in assay [3], in assay [4] and in assay [5] was “inactive” each time.
As for `COc1ccc(C[C@H](N)C(=O)N[C@@H]2[C@H](O)[C@H](n3cnc4c(N(C)C)ncnc43)O[C@@H]2CO)cc1`, the Potency entry in assay [1], in assay [2], in assay [3], in assay [4] and in assay [5] was “inactive” in each case.
As for `COC(C(=O)N1Cc2[nH]nc(NC(=O)c3ccc(N4CCN(C)CC4)cc3)c2C1)c1ccccc1` (stereo not given), the Potency entry in assay [1], in assay [2], in assay [3], in assay [4] and in assay [5] was “inactive” throughout.
